Assay results taken from PubChem BioAssay AID893 (National Center for Advancing Translational Sciences (NCATS), 2007).
The whole screen tested about 75,000 compounds, of which about 5,700 (7.6%) were called active. Inconclusive results (about 7%) are left out. This is one part of a sample in which actives are shown more often than they occur. Calls follow the shape of the dose curve; as a rule, active = well fitted inhibition curve with a large enough effect; inconclusive = small, poorly fitted or top-dose-only effect; inactive = no such curve, though single readings can be large or run the other way.

molecular target: 3-hydroxyacyl-CoA dehydrogenase type-2 (Homo sapiens) (UniProt Q99714); experiment: qHTS Assay for Inhibitors of HSD17B4, hydroxysteroid (17-beta) dehydrogenase 4; conditions: recombinant HSD17B10, NADH fluorescence kinetic; series mostly up to 57.1 µM; activity change, negative = inhibition: at the top concentration; also: nearly all actives have a fitted effect of over 70% in size
From the text: Assay Overview: NIH Molecular Libraries Screening Centers Network [MLSCN] NIH Chemical Genomics Center [NCGC] Structural Genomics Consortium [SGC] Grant number: None HADH2: Hydroxyacyl-Coenzyme A dehydrogenase, type II, was supplied by researchers at the Structural Genomics Consortium, Oxford University lab (PI Udo Oppermann). The mitochondrial enzyme 17-hydroxysteroid dehydrogenase type 10 (HSD17-10) previously classified as type II hydroxyacyl-CoA dehydrogenase (HADH2) catalyzes the NAD+ dependent oxidation of a variety of substrates including acyl-CoAs, androgens and neurosteroids as well as bile acids(Shafqat N, Marschall HU, Filling C, et al. Biochemical Journal. 2003;376(Pt 1):49-60). […] The enzyme was produced by E.coli fermentation as His-tagged recombinant for the purpose of X-ray structure determination, and had been mass-spectrometry characterized. Inhibition of HADH2 activity was screened by utilizing beta-hydroxybutyryl coenzyme A as an electron donor and NAD+ as an electron acceptor/cofactor. An increase in the fluorescence intensity due to conversion of NAD+ to NADH was used to measure the enzyme activity.
Assay Protocol: Buffer: 100 mM Tris-HCl pH 9.0, containing 0.01 % Tween-20. Reagents/Controls: Buffer in columns 3 and 4 as negative control (no enzyme). Substrate/cofactor solution: 1 mM NAD+ and 90 uM beta-hydroxybutyryl coenzyme A (Sigma-Aldrich, St. Louis, MO) final concentrations dispensed throughout the plate. Enzyme: 20 nM HADH2 final concentration in columns 1, 2, 5-48. Column 1 is neutral (100% activity). Column 2 contained titration of apomorphine (Sigma-Aldrich, A 4393, PubChem CID 2215, top concentration 500 uM, then 1:2 dilution in duplicate) Assay Steps: Three uL of enzyme were dispensed to 1536-well Greiner black solid bottom plates. Compounds and controls (23 nL) were transferred via Kalypsys PinTool. The plates were incubated for 15 min at room temperature, and then 1 uL of substrate/cofactor solution was added to start the reaction. The plates were immediately transferred to and read every 30 seconds for 4 min on ViewLux High-throughput CCD imager (Perkin-Elmer) using 360 nm excitation and 450 nm emission fluorescence protocol. The fluorescence intensity difference between the last and the first time points was used to compute reaction progress.
% is scaled to controls: 0 for no effect and ±100 for the full control effect; potency is read from the fitted curve at half-maximal effect.

Activity change, negative = inhibition, inactive:
CCc1nc2ccccc2n(CCOCCOCCn2c(=O)c(CC)nc3ccccc32)c1=O -3.31%
CC(C)c1ccc2c([Si](C)(C)C)c3c(nc2c1)-c1cccc(=O)n1C3 -7.17%
O=C(Cn1c(=O)sc2ccccc21)Nc1nc2c(s1)CCCC2 10.3%
COc1cc2[nH]c(=O)n(CCC(=O)NC3CCN(Cc4ccccc4)CC3)c(=O)c2cc1OC -23.8%
O=c1cc(CO)oc(CN2CCC(Cc3ccccc3)CC2)c1O -14.7%
CCOC(=O)N1CCN(Cc2nc3c(c(=O)n(C)c(=O)n3C)n2Cc2ccccc2)CC1 12.7%
O=C(NCc1cn2ccsc2n1)Nc1ccc(Cl)cc1 10.3%
Cc1cc(=O)[nH]c(SCc2cc(Cl)ccc2OC(F)F)n1 -11.7%
O=C(O)c1ccc(NC(=O)C2CCCCC2)cc1 -7.75%
COC(=O)c1ccc(N(CC(=O)NC2CCCC2)C(=O)CNC(=O)c2ccco2)cc1 3.14%
CNc1cc(-c2c(C)noc2C)ncn1 18.4%
COc1ccc(-c2nnco2)cc1OC -8.86%
CC(=O)OCC(=O)[C@@]1(O)CCC2C3CCC4=CC(=O)CC[C@@]4(C)[C@]3(F)C(O)C[C@]21C (stereo not given in full) 0.147%
C/C=C/C=C/C(=O)O 7.5%
CCC(C)(C)N=C(NC#N)Nc1cccnc1 -14.3%
N#Cc1nc(Cc2ccccc2)oc1NCCc1ccccc1 -12.5%
N#CC1=C(N)Oc2cc(O)ccc2C1C1CCCCC1 (stereo not given) -8.01%
O=C(c1cccc(C(=O)N2CCN(c3ccc(F)cc3)CC2)c1)N1CCN(c2ccc(F)cc2)CC1 3.89%
Cc1c(O)cc(O)c2c(=O)c(-c3ccc(O)cc3)coc12 1.02%
CCCn1c(SCC(=O)N2CCc3ccccc32)nnc1-c1ccncc1 0.0014%
CC(C)=CCC/C(C)=C/CC/C(C)=C/CC/C(C)=C/CO -7.07%
Cc1ccc(CCn2c3c(c4ccccc42)CN(C)CC3)cn1 -4.43%
Cc1cccc(OCc2nnc(SCn3nnc4ccccc4c3=O)o2)c1 -9.02%
COc1ccc(S(=O)(=O)N2CCC(C(=O)N3CCc4ccccc4C3)CC2)cc1OC -13.7%
NCC(=O)[C@@H](O)[C@H](O)[C@H](O)CO 0.448% [at 11.4 µM]
COc1ccccc1N1CCN(C[C@@H]2CN3C(=O)N(C)c4ccccc4C3=N2)CC1 -1.78%
O=C(O)[C@H](CCc1ccccn1)c1ccccc1 1.79% [at 11.4 µM]
COCCCNC(=O)c1c(F)c(F)c(F)c(F)c1F -7.25%
Nc1c(C(=O)NCc2ccccc2)nnn1Cc1cccc(Cl)c1 8.84%
COc1ccc(N2CCN(C(=O)CSc3nnc4ncccn34)CC2)cc1 -1.15%
O=C(c1csnn1)N1CCC[C@@]2(CCN(Cc3nccs3)C2)C1 7.36%
COc1ccc(CC(=O)c2ccc(O)cc2O)cc1OC -8.11%
CN1CCN(c2ncncc2-c2ccc(C(=O)N(C)C)cc2)CC1 -0.154%
C=C(C)Cn1c(N2CCN(CC)CC2)nc2c1c(=O)[nH]c(=O)n2C 1.14%
O=C(NC1CCN(Cc2ccccc2)CC1)c1ccccc1F 12.8%
CCOC(=O)N1CCN(C(=O)CSc2ccc(Cl)cc2)CC1 -3%
c1csc(-c2nc(-c3ccncc3)no2)c1 6.88%
Cn1c(C(=O)N2CCC(C(N)=O)CC2)cc2c(=O)n(C)c3ccccc3c21 -10.8%
CCS(=O)(=O)N1CCCC(C(=O)NCc2ccc(C)cc2)C1 (stereo not given) 3.03%
O=C(COc1ccc2oc3c(c2c1)CCCC3)Nc1ccccn1 5.38%
O=c1ccn(Cc2ccccc2Cl)cc1 0.809%
Cc1ccc(NC(=O)CCNS(=O)(=O)c2ccc3c(c2)oc(=O)n3C)cc1C 6.7%
CCn1nnc(NC(=O)c2c(OC)cccc2OC)n1 6.62%
O=C(Nc1cccnc1)c1ccc2c(c1)OCO2 -2.27%

Potency, active:
Cc1ccnc(N2CCCC(C(=O)Nc3cc(F)ccc3C)C2)n1 (stereo not given) 25.1 µM
COc1cc2cc(CN(CCN3CCCC3)C(=O)Nc3ccccc3Cl)c(=O)[nH]c2cc1OC 25.1 µM
Oc1ccc(O)c2c(O)cccc12 12.6 µM
CCCc1nc2c(C)cc(-c3nc4ccccc4n3C)cc2n1Cc1ccc(-c2ccccc2C(=O)O)cc1 31.6 µM
CCCCn1c(SCC(=O)NCC2CCCO2)nc2ccc(N3CCOCC3)cc2c1=O (stereo not given) 31.6 µM
Cc1ccc(-n2ncc3c2ncn2nc(-c4ccco4)nc32)c(C)c1 25.1 µM
COc1ccc(OC)c(Nc2nc(-c3ccc(O)c(O)c3)cs2)c1 7.94 µM
CCOC(=O)c1nc(-c2ccc3c(c2)OCO3)[nH]c1C 20 µM
Cc1c2c(nc3ccccc13)-c1cccc(=O)n1C2 7.94 µM
Cn1c(=O)c2c(nc(NCCc3ccccc3)n2Cc2ccccc2)n(C)c1=O 31.6 µM
Cc1nc2cnc(N3CCNCC3)nc2n(Cc2ccc(F)cc2)c1=O 25.1 µM
